Results: PubChem BioAssay (EPA / NIEHS)
Where “and” joins values, the source holds several entries; their conditions need not be identical. Equal values may be shown once. Records with an inconclusive call do not appear. More than one record can exist for a structure, and the calls need not agree. Calls of active or inactive are those of the source. How the source made its calls, unless noted: active means hit-call score of the fitted dose curve at least 0.9, where 1 is the maximum; inconclusive means response in the unintended direction; inactive means score below 0.9.

What was measured:
[1] = biological target: Peroxisome proliferator-activated receptor gamma (Homo sapiens) (UniProt P37231); experiment: NVS_NR_hPPARg: NovaScreen (NVS) Nuclear Receptor Binding Assay for human Peroxisome Proliferator-activated Receptor gamma (PPARg) (AID 2283370)
Method in brief: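 Chemicals were tested first in duplicate at 25 uM, then in concentration series if active. Binding to cell-free PPARg protein was measured by fluorescence polarization after 2 h, with loss of signal scored against DMSO.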

[2] = biological target: human Dopamine Transporter (DAT), SLC6A3 (gene 6531) (UniProt Q01959); experiment: NVS_TR_hDAT: NovaScreen (NVS) Transporter Assay for human Dopamine Transporter (DAT) (AID 2283374);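 further: activity means loss of bound radioligand signal relative to DMSO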
Method in brief: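 Duplicate single-point screening at 25 uM preceded concentration-series follow-up of actives. Binding was measured by competitive displacement of a radioligand from DAT protein, filter-counted by scintillation 1 h after dosing. Decrease relative to DMSO taken as activity.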

[3] = biological target: Estrogen receptor beta (Homo sapiens) (UniProt Q92731); experiment: OT_ER_ERbERb_1440: Odyssey Thera (OT) 24-hour HEK293T Protein-Complementation Assay for Estrogen Receptor-beta/-beta Homodimer (AID 2283380);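 further: fluorescence gain from ER beta LBD homodimer complementation read by laser scanning cytometry; scored as signal increase over DMSO baseline for both agonists and antagonists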
Method in brief: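 Fluorescence increase, nuclear for agonists or whole-cell for antagonists, relative to DMSO vehicle, quantified by laser scanning cytometer after fixation and Draq5 staining. Readout from 24 h treatment of HEK293T cells carrying complementation-paired ER beta LBD (aa 310-547).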

[4] = biological target: Estrogen receptor (Homo sapiens) (UniProt P03372); experiment: OT_ERa_GFPERaERE_0480: Odyssey Thera (OT) 8-hour HeLa Transcription Induction Assay for Estrogen Receptor (AID 2283381; active means hit-call score of the fitted dose curve at least 0.9, where 1 is the maximum; inactive means score below 0.9)
Method in brief: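 An 8 h HeLa transcription-induction format with a GFP reporter under ERE control, read by fluorescence microscopy; single endpoint fitted positively with DMSO as baseline.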

[5] = biological target: Estrogen receptor (Homo sapiens) (UniProt P03372); experiment: OT_ERa_GFPERaERE_0120: Odyssey Thera (OT) 2-hour HeLa Transcription Induction Assay for Estrogen Receptor (AID 2283382)
Method in brief: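 Two-hour compound treatment of HeLa cells preceded microscopy imaging of an inducible fluorescent reporter. Image-based quantification gave one endpoint, analysed for signal increase relative to DMSO controls.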

[6] = biological target: Bile acid receptor (Homo sapiens) (UniProt Q96RI1); experiment: OT_FXR_FXRSRC1_0480: Odyssey Thera (OT) 8-hour HEK293T Protein-Complementation Assay for Farnesoid X receptor/SRC-1 Co-activator (AID 2283383)
Method in brief: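 Readings were taken 8 h after dosing HEK293T cells in a split-reporter complementation format pairing FXR with SRC-1. Increased fluorescence relative to DMSO-treated wells defined activity.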

[7] = biological target: Bile acid receptor (Homo sapiens) (UniProt Q96RI1); experiment: OT_FXR_FXRSRC1_1440: Odyssey Thera (OT) 24-hour HEK293T Protein-Complementation Assay for Farnesoid X receptor/SRC-1 Co-activator (AID 2283384)
Method in brief: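 Single endpoint, analysed for increased fluorescence against DMSO controls. HEK293T cells carrying FXR and SRC-1 linked to complementary reporter halves were exposed to chemicals for 24 h before reading.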

[8] = biological target: Retinoic acid receptor RXR-alpha (Homo sapiens) (UniProt P19793); experiment: OT_NURR1_NURR1RXRa_0480: Odyssey Thera (OT) 8-hour HEK293T Protein Complementation Assay for Nurr1/retinoid X receptor (RXR) (AID 2283385)
Method in brief: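 Gain in fluorescent complementation signal over DMSO, measured 8 hours after chemical dosing of human kidney HEK293T cells, indicated enhanced Nurr1–RXRα association.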

[9] = biological target: Retinoic acid receptor RXR-alpha (Homo sapiens) (UniProt P19793); experiment: OT_NURR1_NURR1RXRa_1440: Odyssey Thera (OT) 24-hour HEK293T Protein Complementation Assay for Nurr1/retinoid X receptor (RXR) (AID 2283386)
Method in brief: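 Cell-based binding reporter: HEK293T cells, 24 h exposure, fluorescence-detected fragment complementation, DMSO as baseline.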

[10] = biological target: Peroxisome proliferator-activated receptor gamma (Homo sapiens) (UniProt P37231); experiment: OT_PPARg_PPARgSRC1_0480: Odyssey Thera (OT) 8-hour Protein-Complementation Assay for Peroxisome Proliferator-activated Receptor Gamma / SRC-1 Co-activator (AID 2283387);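 further: nuclear to cytoplasmic split Venus YFP fluorescence ratio reporting PPARg SRC-1 interaction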
Method in brief: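 Read-out: 488 nm N/C fluorescence ratio from complemented Venus YFP fragments, ≥350 cells per image, gain-of-signal fitted against DMSO baseline. Fusions of PPARg/SRC-1 with IFP1/IFP2 expressed transiently in HEK293T; compounds applied 8 h.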

[11] = biological target: mouse Estrogen Receptor alpha (Era), Esr1 (gene 13982) (UniProt P19785); experiment: NVS_NR_mERa: NovaScreen (NVS) Nuclear Receptor Binding Assay for mouse Estrogen Receptor alpha (Era) (AID 2283378);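 further: hit means loss of bound radioligand signal relative to DMSO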
Method in brief: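 Extracted mouse Era incubated with tritiated or iodinated radioligand plus test chemical, 18 h. Bound fraction separated on filters, counted by scintillation. DMSO = negative control/baseline; duplicate single-point at 25 uM, then concentration-response follow-up.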

[12] = CEETOX_H295R_11DCORT: CeeTox H295R High-throughput Steroidogenesis Assay for 11-Deoxycortisol (11DCORT) (AID 2283432; active means hit-call score of the fitted dose curve at least 0.9, where 1 is the maximum; inactive means score below 0.9); conditions: actives raise or lower the signal
Method in brief: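 H295R cells; 10 uM forskolin prestim 48 h; compound in 0.1% DMSO 48 h; media extracted with MTBE; 11-deoxycortisol by LC-MS/MS, 7-point standard curve; gain/loss vs DMSO baseline; viability by MTT in same wells.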

[13] = CEETOX_H295R_OHPREG: CeeTox H295R High-throughput Steroidogenesis Assay for OH-Pregnenolone (OHPREG) (AID 2283434; active means hit-call score of the fitted dose curve at least 0.9, where 1 is the maximum; inactive means score below 0.9); conditions: actives raise or lower the signal
Method in brief: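 Secreted 17alpha-hydroxypregnenolone measured by HPLC-MS/MS after liquid-liquid extraction. Human adrenal H295R cells received 48 h forskolin (10 uM) stimulation before 48 h chemical exposure at 0.1% final DMSO; MTT viability in same wells; bidirectional fit against DMSO.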

[14] = biological target: human Serotonin Transporter (SERT), SLC6A4 (gene 6532) (UniProt P31645); experiment: NVS_TR_hSERT: NovaScreen (NVS) Transporter Assay for human Serotonin Transporter (SERT) (AID 2283372)
Method in brief: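 Human platelet membrane preparation; displacement of radioligand from serotonin transporter measured after 1 h by filtration and scintillation counting. Single 25 uM duplicate screen, then concentration series for actives, with DMSO as negative baseline.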

[15] = biological target: rat Serotonin Transporter (SERT), Slc6a4 (gene 25553) (UniProt P31652); experiment: NVS_TR_rSERT: NovaScreen (NVS) Transporter Assay for rat Serotonin Transporter (SERT) (AID 2283375)
Method in brief: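 Filtration-based radiodetection quantified loss of specific radioligand binding in rat forebrain membranes after 1 hour of chemical exposure, relative to DMSO. Chemicals were first tested in duplicate at 25 uM.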

[16] = biological target: Agonist Androgen Response Element (ARE), AR (gene 367) (UniProt P10275); experiment: OT_AR_ARELUC_AG_1440: Odyssey Thera (OT) 24-hour CHO-K1 Luciferase Assay for Agonist Androgen Response Element (ARE) (AID 2283379)
Method in brief: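 Readout: luciferase bioluminescence from CHO-K1 ARE-luc cells, measured 24 h post-dosing; agonism = increased mean luminescence vs DMSO controls, fitted in positive direction.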

[17] = biological target: Peroxisome proliferator-activated receptor gamma (Homo sapiens) (UniProt P37231); experiment: OT_PPARg_PPARgSRC1_1440: Odyssey Thera (OT) 24-hour Protein-Complementation Assay for Peroxisome Proliferator-activated Receptor Gamma/ SRC-1 Co-activator (AID 2283388);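 further: nuclear to cytoplasmic ratio of reconstituted Venus YFP fluorescence in fixed imaged cells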
Method in brief: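 Protein-fragment complementation between PPARg and coactivator SRC-1 was measured by fluorescence imaging in transiently transfected HEK293T cells after 24 h treatment. Signal was quantified as N/C ratio in the 488 nm channel, with DMSO as negative control.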

[18] = biological target: Norway rat Vesicular Monoamine Transporter (VMAT2), neurotransmitter transporter, Slc18a2 (gene 25549) (UniProt Q01827); experiment: NVS_TR_rVMAT2: NovaScreen (NVS) Transporter Assay for Norway rat Vesicular Monoamine Transporter (VMAT2), neurotransmitter transporter (AID 2283376);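 further: actives lower the bound radioligand signal below the DMSO level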
Method in brief: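 Using rat forebrain membranes, specific radioligand binding to VMAT2 was measured by filtration and scintillation counting after 1 hour. Chemicals screened at 25 uM in duplicate, actives retested in concentration series, DMSO baseline.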

[19] = biological target: human Norepinephrine Transporter (NET), SLC6A2 (gene 6530) (UniProt P23975); experiment: NVS_TR_hNET: NovaScreen (NVS) Transporter Assay for human Norepinephrine Transporter (NET) (AID 2283377);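 further: cell-free membrane protein extracted from CHO cells expressing human NET; displacement of radioligand from human NET seen as loss of scintillation signal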
Method in brief: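 Single-concentration duplicate screen at 25 uM, then concentration-response for actives; displacement of specific radioligand from human NET in CHO membrane extracts, filter-based scintillation detection at 1 h relative to DMSO.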

Sequence of Peroxisome proliferator-activated receptor gamma (Homo sapiens) (P37231 whole entry, looked up, the tested form may be a part): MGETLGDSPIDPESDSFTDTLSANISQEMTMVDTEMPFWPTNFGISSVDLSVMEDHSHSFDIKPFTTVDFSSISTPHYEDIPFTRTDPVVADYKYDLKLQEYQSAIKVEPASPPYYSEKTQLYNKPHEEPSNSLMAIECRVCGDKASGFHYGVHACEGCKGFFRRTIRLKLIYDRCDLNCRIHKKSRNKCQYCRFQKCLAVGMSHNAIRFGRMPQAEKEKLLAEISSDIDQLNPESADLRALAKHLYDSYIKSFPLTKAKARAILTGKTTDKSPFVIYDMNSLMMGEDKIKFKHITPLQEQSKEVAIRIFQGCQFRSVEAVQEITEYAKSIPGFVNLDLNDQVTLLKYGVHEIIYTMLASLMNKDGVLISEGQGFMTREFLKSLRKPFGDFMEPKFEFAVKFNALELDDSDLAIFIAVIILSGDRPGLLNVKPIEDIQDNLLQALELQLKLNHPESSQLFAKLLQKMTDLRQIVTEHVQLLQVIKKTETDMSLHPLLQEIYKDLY
Sequence of Bile acid receptor (Homo sapiens) (Q96RI1 whole entry, looked up): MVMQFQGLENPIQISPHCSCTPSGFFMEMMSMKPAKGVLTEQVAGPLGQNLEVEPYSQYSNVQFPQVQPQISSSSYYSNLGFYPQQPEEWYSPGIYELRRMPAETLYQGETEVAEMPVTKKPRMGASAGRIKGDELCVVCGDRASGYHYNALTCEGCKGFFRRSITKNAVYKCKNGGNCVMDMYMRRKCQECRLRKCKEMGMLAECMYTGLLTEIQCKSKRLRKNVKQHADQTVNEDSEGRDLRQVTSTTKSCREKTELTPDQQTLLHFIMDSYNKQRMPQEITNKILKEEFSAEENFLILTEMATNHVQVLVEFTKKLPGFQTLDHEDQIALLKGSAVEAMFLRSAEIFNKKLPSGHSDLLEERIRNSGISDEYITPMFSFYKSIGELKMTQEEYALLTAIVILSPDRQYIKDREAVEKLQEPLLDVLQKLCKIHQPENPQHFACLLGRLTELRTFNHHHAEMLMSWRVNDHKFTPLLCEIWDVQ
Sequence of Agonist Androgen Response Element (ARE), AR (gene 367) (P10275 whole entry, looked up): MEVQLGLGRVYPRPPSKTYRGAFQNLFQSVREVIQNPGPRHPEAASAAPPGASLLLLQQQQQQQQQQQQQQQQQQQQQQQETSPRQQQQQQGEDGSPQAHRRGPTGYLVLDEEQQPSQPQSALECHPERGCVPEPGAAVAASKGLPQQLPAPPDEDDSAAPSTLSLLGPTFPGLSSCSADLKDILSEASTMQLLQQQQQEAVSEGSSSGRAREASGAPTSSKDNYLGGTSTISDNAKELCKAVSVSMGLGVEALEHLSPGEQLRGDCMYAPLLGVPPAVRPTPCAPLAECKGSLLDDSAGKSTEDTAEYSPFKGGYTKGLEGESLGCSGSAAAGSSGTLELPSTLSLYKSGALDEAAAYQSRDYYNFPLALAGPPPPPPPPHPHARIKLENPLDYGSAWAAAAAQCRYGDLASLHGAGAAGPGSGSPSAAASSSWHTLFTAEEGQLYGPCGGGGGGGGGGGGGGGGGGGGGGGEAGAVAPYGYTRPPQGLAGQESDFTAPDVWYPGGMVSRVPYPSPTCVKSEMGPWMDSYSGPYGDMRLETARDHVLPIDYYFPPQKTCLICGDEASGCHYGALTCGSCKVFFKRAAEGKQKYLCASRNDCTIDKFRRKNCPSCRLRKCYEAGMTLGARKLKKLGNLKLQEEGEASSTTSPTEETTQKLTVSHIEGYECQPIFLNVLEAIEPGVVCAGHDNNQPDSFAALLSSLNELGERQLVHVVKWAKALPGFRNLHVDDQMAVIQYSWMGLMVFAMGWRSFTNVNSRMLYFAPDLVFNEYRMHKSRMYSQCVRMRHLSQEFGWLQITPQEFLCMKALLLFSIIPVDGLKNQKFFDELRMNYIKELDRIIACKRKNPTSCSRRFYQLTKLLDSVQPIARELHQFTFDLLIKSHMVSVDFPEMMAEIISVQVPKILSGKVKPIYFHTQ
Sequence of Estrogen receptor beta (Homo sapiens) (Q92731 whole entry, looked up, the tested form may be a part): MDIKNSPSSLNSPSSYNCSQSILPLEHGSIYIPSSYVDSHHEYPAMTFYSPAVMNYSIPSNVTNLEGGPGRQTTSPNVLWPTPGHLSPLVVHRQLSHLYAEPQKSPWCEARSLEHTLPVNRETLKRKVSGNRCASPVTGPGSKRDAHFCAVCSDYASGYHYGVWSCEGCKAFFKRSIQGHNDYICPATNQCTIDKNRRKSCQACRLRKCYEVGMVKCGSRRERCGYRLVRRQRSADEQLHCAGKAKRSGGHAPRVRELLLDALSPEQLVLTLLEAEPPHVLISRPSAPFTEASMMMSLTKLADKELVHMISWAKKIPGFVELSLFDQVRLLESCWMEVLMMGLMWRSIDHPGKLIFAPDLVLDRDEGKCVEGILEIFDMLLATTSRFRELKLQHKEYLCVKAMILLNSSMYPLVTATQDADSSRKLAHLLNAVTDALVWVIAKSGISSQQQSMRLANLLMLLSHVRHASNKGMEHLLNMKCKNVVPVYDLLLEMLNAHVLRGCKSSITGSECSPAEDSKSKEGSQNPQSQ
Sequence of Estrogen receptor (Homo sapiens) (P03372 whole entry, looked up): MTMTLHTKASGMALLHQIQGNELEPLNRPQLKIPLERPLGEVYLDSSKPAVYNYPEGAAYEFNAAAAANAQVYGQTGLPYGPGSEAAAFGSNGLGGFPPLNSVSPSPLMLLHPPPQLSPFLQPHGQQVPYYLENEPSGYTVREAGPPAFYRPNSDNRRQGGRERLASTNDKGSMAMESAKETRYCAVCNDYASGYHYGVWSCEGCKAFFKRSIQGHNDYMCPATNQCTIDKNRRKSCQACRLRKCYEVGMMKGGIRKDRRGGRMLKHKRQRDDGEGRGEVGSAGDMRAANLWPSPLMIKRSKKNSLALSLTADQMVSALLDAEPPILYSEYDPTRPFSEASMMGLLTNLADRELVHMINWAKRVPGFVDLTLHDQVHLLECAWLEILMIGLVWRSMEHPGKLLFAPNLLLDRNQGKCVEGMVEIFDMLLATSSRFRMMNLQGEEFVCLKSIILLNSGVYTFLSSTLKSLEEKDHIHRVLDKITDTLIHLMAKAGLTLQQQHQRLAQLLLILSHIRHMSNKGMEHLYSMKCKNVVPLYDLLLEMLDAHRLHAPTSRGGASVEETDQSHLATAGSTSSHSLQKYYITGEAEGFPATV
Sequence of Retinoic acid receptor RXR-alpha (Homo sapiens) (P19793 whole entry, looked up, the tested form may be a part): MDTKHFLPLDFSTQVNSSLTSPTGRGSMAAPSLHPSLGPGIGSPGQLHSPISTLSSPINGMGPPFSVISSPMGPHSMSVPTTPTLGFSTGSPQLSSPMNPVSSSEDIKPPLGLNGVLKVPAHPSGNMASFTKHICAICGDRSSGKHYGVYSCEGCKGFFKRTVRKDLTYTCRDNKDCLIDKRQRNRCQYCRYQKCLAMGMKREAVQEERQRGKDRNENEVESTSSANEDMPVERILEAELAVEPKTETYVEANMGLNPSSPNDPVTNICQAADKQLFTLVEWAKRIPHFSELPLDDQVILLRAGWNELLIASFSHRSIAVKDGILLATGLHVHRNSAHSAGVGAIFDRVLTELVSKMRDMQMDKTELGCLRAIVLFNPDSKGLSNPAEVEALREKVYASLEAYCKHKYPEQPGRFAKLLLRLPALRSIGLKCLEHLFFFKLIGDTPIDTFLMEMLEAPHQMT
Sequence of mouse Estrogen Receptor alpha (Era), Esr1 (gene 13982) (P19785 whole entry, looked up): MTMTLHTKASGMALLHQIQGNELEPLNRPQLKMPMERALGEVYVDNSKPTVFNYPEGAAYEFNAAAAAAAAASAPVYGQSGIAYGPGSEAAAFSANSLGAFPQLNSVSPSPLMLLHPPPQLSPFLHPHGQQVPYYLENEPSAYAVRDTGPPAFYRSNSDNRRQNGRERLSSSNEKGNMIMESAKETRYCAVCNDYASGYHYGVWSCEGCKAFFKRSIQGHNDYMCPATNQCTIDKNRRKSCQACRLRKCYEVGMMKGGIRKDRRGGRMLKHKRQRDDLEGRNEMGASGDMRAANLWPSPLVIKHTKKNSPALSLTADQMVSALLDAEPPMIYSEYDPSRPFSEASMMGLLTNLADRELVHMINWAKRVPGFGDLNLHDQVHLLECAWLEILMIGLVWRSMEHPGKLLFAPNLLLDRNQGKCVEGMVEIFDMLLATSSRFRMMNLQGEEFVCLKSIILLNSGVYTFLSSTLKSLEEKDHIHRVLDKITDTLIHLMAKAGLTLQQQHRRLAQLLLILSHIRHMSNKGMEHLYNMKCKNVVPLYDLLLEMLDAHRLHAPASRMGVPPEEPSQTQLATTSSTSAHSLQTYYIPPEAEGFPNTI
Sequence of human Norepinephrine Transporter (NET), SLC6A2 (gene 6530) (P23975 whole entry, looked up): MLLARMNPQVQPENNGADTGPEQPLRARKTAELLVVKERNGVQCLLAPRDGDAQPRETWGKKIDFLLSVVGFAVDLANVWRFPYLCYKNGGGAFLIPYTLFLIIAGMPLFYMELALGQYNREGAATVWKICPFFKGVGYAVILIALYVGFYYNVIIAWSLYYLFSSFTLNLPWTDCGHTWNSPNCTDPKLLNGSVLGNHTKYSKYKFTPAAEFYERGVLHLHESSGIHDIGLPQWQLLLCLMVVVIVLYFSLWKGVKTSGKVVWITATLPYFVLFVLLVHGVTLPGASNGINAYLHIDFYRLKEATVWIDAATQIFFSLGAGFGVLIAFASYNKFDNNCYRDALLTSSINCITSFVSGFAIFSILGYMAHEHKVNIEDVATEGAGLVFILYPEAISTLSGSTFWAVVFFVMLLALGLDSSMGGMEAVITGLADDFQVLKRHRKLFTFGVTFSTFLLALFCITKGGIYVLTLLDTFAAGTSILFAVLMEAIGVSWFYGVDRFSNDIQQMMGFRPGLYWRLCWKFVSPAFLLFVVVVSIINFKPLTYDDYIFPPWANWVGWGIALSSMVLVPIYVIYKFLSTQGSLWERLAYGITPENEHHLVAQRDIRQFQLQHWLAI

C#CCOS(=O)OC1CCCCC1Oc1ccc(C(C)(C)C)cc1 (stereo unspecified)
outcome [1]: inactive
AC50 [2]: 9.17 µM (active)
outcome [3]: inactive
outcome [4]: inactive
outcome [5]: inactive
AC50 [6]: 21.4 µM (active)
AC50 [7]: 31.1 µM (active)
AC50 [8]: 39.4 µM (active)
outcome [8]: inactive
AC50 [9]: 31.6 µM (active)
outcome [9]: inactive
outcome [10]: inactive

CCNc1nc(Cl)nc(NC(C)C)n1
outcome [1]: inactive
AC50 [11]: 6.81 µM (active)
outcome [11]: inactive
outcome [3]: inactive
outcome [4]: inactive
AC50 [5]: 3.42 µM (active)
outcome [5]: inactive
outcome [8]: inactive
outcome [9]: inactive
outcome [10]: inactive
outcome [12]: inactive
outcome [13]: inactive

Cc1cc(Cl)ccc1OCC(=O)O
outcome [1]: inactive
outcome [14]: inactive
outcome [15]: inactive
AC50 [16]: 24 µM (active)
outcome [16]: inactive
outcome [4]: inactive
outcome [5]: inactive
outcome [8]: inactive
outcome [9]: inactive
outcome [10]: inactive
outcome [12]: inactive
outcome [13]: inactive

COP(N)(=O)SC (stereo unspecified)
outcome [1]: inactive
outcome [3]: inactive
outcome [4]: inactive
outcome [5]: inactive
outcome [6]: inactive
outcome [7]: inactive
outcome [8]: inactive
outcome [9]: inactive
outcome [10]: inactive
outcome [17]: inactive

CCCN(CCC)c1c([N+](=O)[O-])cc(S(N)(=O)=O)cc1[N+](=O)[O-]
AC50 [1]: 0.0071 µM (active)
outcome [1]: inactive
outcome [3]: inactive
outcome [4]: inactive
outcome [5]: inactive
outcome [10]: inactive

CCOC(=O)CC(SP(=S)(OC)OC)C(=O)OCC (stereo unspecified)
outcome [1]: inactive
outcome [16]: inactive
outcome [4]: inactive
outcome [5]: inactive
outcome [10]: inactive
outcome [12]: inactive
outcome [13]: inactive

COc1cnc(OC)n2nc(NS(=O)(=O)c3c(OCC(F)F)cccc3C(F)(F)F)nc12
outcome [1]: inactive
outcome [3]: inactive
outcome [4]: inactive
outcome [5]: inactive
outcome [8]: inactive
outcome [9]: inactive
outcome [10]: inactive
outcome [17]: inactive

CO/C=C(/C(=O)OC)c1ccccc1Oc1cc(Oc2ccccc2C#N)ncn1
outcome [1]: inactive
outcome [2]: inactive
outcome [16]: inactive
outcome [3]: inactive
outcome [4]: inactive
outcome [5]: inactive
outcome [8]: inactive
outcome [10]: inactive

CCCCNC(=O)OCC#CI
outcome [1]: inactive
AC50 [18]: 1.59 µM (active) and 4.96 µM (active)
AC50 [19]: 9.04 µM (active) and 9.55 µM (active)
outcome [11]: inactive
outcome [3]: inactive
AC50 [4]: 86.8 µM (active)
AC50 [5]: 12.1 µM (active)
AC50 [8]: 11.4 µM (active)
AC50 [9]: 11.7 µM (active)
outcome [10]: inactive
outcome [17]: inactive
